Results published in PubChem BioAssay (NCI).
This is part of a sample that, as a whole, favours compounds with a hit. Of some 79,000 tested, about 15% had one in any assay. Values without a mark were called inactive. Calls of active or inactive are those of the source. Cut-off read from the data, not from the text of the source: active = growth inhibition above about 70%; inactive = the rest.

assay: NCI Yeast Anticancer Drug Screen. Data for the sgs1 mgt1 strain (AID 161);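 note: 0% = growth of cultures given vehicle only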; conditions: S. cerevisiae sgs1 mgt1 strain, at 50.0 µM (retest, dose inferred, filed as 5.0), hits give high values
In short: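 Yeast cells carrying a defined DNA-repair defect were exposed to test compounds. Growth inhibition was measured relative to vehicle-treated controls.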

| Compound | growth inhibition |
| --- | --- |
| CC(CN(C)C)C(=O)/C=C/c1ccc(Cl)c(Cl)c1 (stereo not given) | 8% |
| CCCCCCNCCCNc1c2cc(OC)ccc2nc2cccc([N+](=O)[O-])c12 | 97% (active) |
| NC(=S)N1N=C2c3ccccc3CC[C@H]2[C@@H]1c1ccc(Cl)cc1 | 79% (active) |
| C/C(=N/NC(=S)Nc1ccccc1C)c1ccccn1 | 15% |
| O=C1/C(=C/c2ccc(Cl)c(Cl)c2)CNC/C1=C\c1ccc(Cl)c(Cl)c1 | 66% |
| CC(C)OP(=O)(OC(C)C)C(=NCCO)NNc1ccc([N+](=O)[O-])cc1 | 23% |
| N#CCC(=O)N/N=C(\c1ccccc1)C(c1ccccc1)C1(O)C(=O)Nc2c(Cl)ccc(Cl)c21 (stereo not given) | 39% |
| CC(C)(CN1CCCCC1)C(=O)CC(SCCS(=O)(=O)O)c1ccccc1 (stereo not given) | 1% |
| COC1=CCC23C(=O)C=CC(=O)C2(C1)C(=O)c1ccccc1C3=O (stereo not given) | 76% (active) |
| CCCCN(CCCC)c1ccc(N=Nc2ccc(S(=O)(=O)O)cc2)cc1 | 98% (active) |
| c1ccc2nc3c(nc2c1)sc1ccccc13 | -5% |
| O=C1c2ccccc2-c2ccc(N=Cc3ccccc3)cc21 | 27% |
| CNC(=S)N/N=C(/C)CCC/C(C)=N/NC(=S)NC | 53% |
| Nc1ccc(/C=C/c2ccc3cccnc3c2)cc1 | 50% |
| COc1ccc2c3c1OC(C)C31CC(=O)CCC1CC2 (stereo not given) | 25% |
| CCOC(=O)Nc1ccc(C)c(NC(=O)OCC)c1 | 57% |
| CCN(CC)CCNc1ccc2nc(C)n3c4ccc(OC)cc4c(=O)c1c23 | 41% |
| C[N+](C)([O-])CCCNc1c2ccccc2nc2cccc([N+](=O)[O-])c12 | 89% (active) |

| Compound | growth inhibition |
| --- | --- |
| O=C(c1cc(=O)c2ccc(O)cc2o1)c1ccc(Cl)cc1Cl | 92% (active) |
| CCCNC(=O)OCc1c(COC(=O)NCCC)c(-c2ccc(Cl)c(Cl)c2)n2c1CCC2 | 67% |
| O=C(Cc1ccccc1)NN1C(=O)C(Cl)C1c1cc(Br)cc(Br)c1O (stereo not given) | 96% (active) |
| CCOC(=O)C(Cc1c2ccccc2cc2ccccc12)(NC(C)=O)C(=O)OCC | 19% |
| O=[N+]([O-])/C=C/c1cc2ccc3ccccc3c2[nH]1 | 97% (active) |
| Fc1ccc(Nc2ccc3ccccc3c2)cc1 | 86% (active) |
| O=S1(=O)CCC2=CC(C(F)(F)F)=CC(C(F)(F)F)=CN21 | 98% (active) |
| O=C(Cc1ccccc1)NNc1nc(NNC(=O)c2ccncc2)nc(Nc2ccc([N+](=O)[O-])cc2)n1 | 41% |
| CCCCS/C(=C(/C#N)C(N)=O)c1cc2c([nH]1)CCCC2 | 31% |
| O=C(O)c1ccccc1C(=O)OC1CCc2ccccc2C1 (stereo not given) | 45% |
| NC(=S)N/N=C1\c2ccccc2CCC1CCC1(O)CCc2ccccc2C1=O (stereo not given) | 88% (active) |
| Cc1cccc2c(Cl)c3cccc(C)c3nc12 | 58% |
| CC(C)OC(=O)NNc1c(Cl)cc(Cl)cc1Cl | 24% |
| Nc1ccc2c(c1)C(=O)c1c(F)cccc1-2 | -28% |
| N#CSCC1COc2ccccc2O1 (stereo not given) | 26% |
| Cc1ccc(S(=O)(=O)NC(=O)C2C(=O)CC3(CCCCC3)CC2=O)cc1 | 21% |
| CC1=NN(C(=O)c2ccccc2O)C(=O)/C1=C/c1ccco1 | 90% (active) |

same assay, conditions: S. cerevisiae sgs1 mgt1 strain, at 50.0 µM, hits give high values

| Compound | growth inhibition |
| --- | --- |
| CC(CN(C)C)C(=O)/C=C/c1ccc(Cl)c(Cl)c1 (stereo not given) | 99.6% (active) |
| CCCCCCNCCCNc1c2cc(OC)ccc2nc2cccc([N+](=O)[O-])c12 | 95.7% (active) |
| NC(=S)N1N=C2c3ccccc3CC[C@H]2[C@@H]1c1ccc(Cl)cc1 | 84.8% (active) |
| C/C(=N/NC(=S)Nc1ccccc1C)c1ccccn1 | 79.8% (active) |
| O=C1/C(=C/c2ccc(Cl)c(Cl)c2)CNC/C1=C\c1ccc(Cl)c(Cl)c1 | 89.6% (active) |
| CC(C)OP(=O)(OC(C)C)C(=NCCO)NNc1ccc([N+](=O)[O-])cc1 | 85% (active) |
| N#CCC(=O)N/N=C(\c1ccccc1)C(c1ccccc1)C1(O)C(=O)Nc2c(Cl)ccc(Cl)c21 (stereo not given) | 51.8% |
| CC(C)(CN1CCCCC1)C(=O)CC(SCCS(=O)(=O)O)c1ccccc1 (stereo not given) | -2% |
| COC1=CCC23C(=O)C=CC(=O)C2(C1)C(=O)c1ccccc1C3=O (stereo not given) | 74.7% (active) |
| CCCCN(CCCC)c1ccc(N=Nc2ccc(S(=O)(=O)O)cc2)cc1 | 91.7% (active) |
| c1ccc2nc3c(nc2c1)sc1ccccc13 | 11.2% |
| O=C1c2ccccc2-c2ccc(N=Cc3ccccc3)cc21 | 36.9% |
| CNC(=S)N/N=C(/C)CCC/C(C)=N/NC(=S)NC | 66.5% |
| Nc1ccc(/C=C/c2ccc3cccnc3c2)cc1 | 46.2% |
| COc1ccc2c3c1OC(C)C31CC(=O)CCC1CC2 (stereo not given) | 8.45% |
| CCOC(=O)Nc1ccc(C)c(NC(=O)OCC)c1 | 4.65% |
| CCN(CC)CCNc1ccc2nc(C)n3c4ccc(OC)cc4c(=O)c1c23 | 18.3% |
| C[N+](C)([O-])CCCNc1c2ccccc2nc2cccc([N+](=O)[O-])c12 | 83.2% (active) |

| Compound | growth inhibition |
| --- | --- |
| O=C(c1cc(=O)c2ccc(O)cc2o1)c1ccc(Cl)cc1Cl | 88% (active) |
| CCCNC(=O)OCc1c(COC(=O)NCCC)c(-c2ccc(Cl)c(Cl)c2)n2c1CCC2 | 50.7% |
| O=C(Cc1ccccc1)NN1C(=O)C(Cl)C1c1cc(Br)cc(Br)c1O (stereo not given) | 98% (active) |
| CCOC(=O)C(Cc1c2ccccc2cc2ccccc12)(NC(C)=O)C(=O)OCC | 86% (active) |
| O=[N+]([O-])/C=C/c1cc2ccc3ccccc3c2[nH]1 | 98.7% (active) |
| Fc1ccc(Nc2ccc3ccccc3c2)cc1 | 91.2% (active) |
| O=S1(=O)CCC2=CC(C(F)(F)F)=CC(C(F)(F)F)=CN21 | 94.4% (active) |
| O=C(Cc1ccccc1)NNc1nc(NNC(=O)c2ccncc2)nc(Nc2ccc([N+](=O)[O-])cc2)n1 | 87.3% (active) |
| CCCCS/C(=C(/C#N)C(N)=O)c1cc2c([nH]1)CCCC2 | 60.5% |
| O=C(O)c1ccccc1C(=O)OC1CCc2ccccc2C1 (stereo not given) | 50.4% |
| NC(=S)N/N=C1\c2ccccc2CCC1CCC1(O)CCc2ccccc2C1=O (stereo not given) | 92.5% (active) |
| Cc1cccc2c(Cl)c3cccc(C)c3nc12 | -15.8% |
| CC(C)OC(=O)NNc1c(Cl)cc(Cl)cc1Cl | 15.2% |
| Nc1ccc2c(c1)C(=O)c1c(F)cccc1-2 | 15.5% |
| N#CSCC1COc2ccccc2O1 (stereo not given) | 90.6% (active) |
| Cc1ccc(S(=O)(=O)NC(=O)C2C(=O)CC3(CCCCC3)CC2=O)cc1 | -16.6% |
| CC1=NN(C(=O)c2ccccc2O)C(=O)/C1=C/c1ccco1 | 87.3% (active) |
